Our source for the outcome and AC50 values is PubChem BioAssay (EPA / NIEHS).

“And” between values parts separate entries of the source, which are not always exact repeats. Equal entries are not always repeated. Records with an inconclusive call do not appear. Some compounds were tested as several samples or in several runs, with calls that do not always agree. The source made the active and inactive calls. Rule for the calls, unless noted: active = hit-call score of the fitted dose curve at least 0.9, where 1 is the maximum; inactive = score below 0.9.

By AC50 is commonly meant the concentration at which the activity in the assay is half-maximal.

A short description of assay [1]: CCTE_Shafer_MEA_dev_active_electrodes_number: CCTE's Neural Network Formation Assay for Number of Active Electrodes, Shafer Lab (AID 2284040; active = hit-call score of the fitted dose curve at least 0.9, where 1 is the maximum;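 for AC50: potency for loss of active electrodes versus DMSO so lower counts are hits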). The method, boiled down: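 Rat cortical primary cultures, 1.5 x 10^5 cells/well, PEI-coated MEA, laminin drop. Continuous exposure DIV 0–12; full media/compound change DIV 5, 9. Readout: electrodes with mean firing ≥5 spikes/min; AUC across days; loss vs DMSO.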

Assay [2] can be described thus: CCTE_Shafer_MEA_dev_bursting_electrodes_number: CCTE's Neural Network Formation Assay for Number of Bursting Electrodes, Shafer Lab (AID 2284043; active = hit-call score of the fitted dose curve at least 0.9, where 1 is the maximum;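 for AC50: potency is for loss of bursting electrodes relative to DMSO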). In outline:
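Primary rat cortical neurons plated on 16-electrode MEA wells, exposed from day 0 with compound renewed at DIV 5 and 9. Electrodes bursting ≥1 burst per 2 min counted on days 5, 7, 9 and 12; trapezoidal AUC across days, fitted for loss versus DMSO.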

Assay [3] in a line: CCTE_Shafer_MEA_dev_per_burst_interspike_interval: CCTE's Neural Network Formation Assay for Burst Interspike Interval, Shafer Lab (AID 2284044).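 For AC50: potency for a decrease of within-burst interspike interval below DMSO level.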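 Note: mean spike spacing inside bursts as AUC over recordings on days 5 7 9 12.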 The method, boiled down:
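Developmental network-formation MEA in primary rat cortical cultures with exposure spanning days 0–12. Within-burst ISI is averaged per well and integrated across recording days by area under the curve, with DMSO as negative control baseline.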

Assay [4] in a line: CCTE_Shafer_MEA_dev_burst_duration_mean: CCTE's Neural Network Formation Assay for Mean Burst Duration, Shafer Lab (AID 2284045).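 For AC50: curve fitted for loss meaning shorter burst duration than DMSO.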 In outline:
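Primary rat cortical neurons on 48-well 16-electrode MEA plates, exposed from day 0 with renewal at DIV 5 and 9; spontaneous activity recorded on days 5, 7, 9, 12. Well-mean burst duration across bursting electrodes, collapsed as trapezoidal AUC; DMSO baseline.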

Assay [5] can be described thus: CCTE_Shafer_MEA_dev_interburst_interval_mean: CCTE's Neural Network Formation Assay for Mean Interburst Interval, Shafer Lab (AID 2284046).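 Note: curve fitted for decrease in interburst interval relative to DMSO.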 In outline: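 Developing rat cortical networks on 48-well MEAs receive compound from the day of plating. Burst intervals from each active electrode are averaged per well, and AUC over the recording days is fitted in the negative direction against DMSO.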

Assay [6] in a line: CCTE_Shafer_MEA_dev_inter_network_spike_interval_mean: CCTE's Neural Network Formation Assay for Mean Inter-network Spike Interval, Shafer Lab (AID 2284047).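 For AC50: potency for a decrease in mean inter-network spike interval below DMSO.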 In outline: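 Rat cortical cultures, 1.5 x 10^5 cells/well on 48-well MEA plates; continuous exposure days 0–12, medium and compound refreshed DIV 5, 9. Mean time between consecutive network-spike peaks; AUC across DIV 5/7/9/12; DMSO baseline, negative fitting direction.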

Assay [7] is described as follows: CCTE_Shafer_MEA_dev_network_spike_number: CCTE's Neural Network Formation Assay for Number of Network Spikes, Shafer Lab (AID 2284048).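 For AC50: fit as a loss of signal meaning fewer network spikes than DMSO.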 The method, boiled down: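 Primary rat cortical neurons on PEI/laminin 48-well MEA plates, dosed from plating day 0 for 12 days, renewed at DIV 5 and 9. Network spike counts recorded DIV 5, 7, 9, 12, collapsed as trapezoidal AUC; DMSO baseline.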

Assay [8] in a line: CCTE_Shafer_MEA_dev_network_spike_peak: CCTE's Neural Network Formation Assay for Mean Number of Electrodes in Network Spike, Shafer Lab (AID 2284049).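 For AC50: fitted for loss of signal meaning fewer electrodes in network spikes than DMSO.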 In outline: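 Network-spike peak electrode count from recordings on days 5, 7, 9 and 12 was combined as trapezoidal area under the curve. Rat cortical cultures were treated continuously from plating, with compound renewed at each feed (DIV 5, 9); fits versus DMSO.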

Assay [9] is described as follows: CCTE_Shafer_MEA_dev_spike_duration_mean: CCTE's Neural Network Formation Assay for Mean Spike Duration, Shafer Lab (AID 2284051).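 For AC50: potency for a decrease in mean network spike duration versus DMSO.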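 Note: mean network spike duration pooled as area under curve over DIV 5 to 12 recordings.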 In outline:
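Readout is the average length of network spikes, clustered firing across electrodes, summed over DIV 5, 7, 9 and 12 as area under the curve. Neurons from rat cortex developed networks on MEA plates under continuous 12-day exposure.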

A short description of assay [10]: CCTE_Shafer_MEA_dev_network_spike_duration_std: CCTE's Neural Network Formation Assay for Standard Deviation of Network Spike Duration, Shafer Lab (AID 2284052).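 Note: hits are decreases in network spike duration SD versus DMSO vehicle.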 The method, boiled down: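 Read-out is the trapezoidal area-under-the-curve across recordings made on days 5, 7, 9 and 12, fitted in the negative direction against DMSO baseline. Neurons were primary rat cortical cells treated from day 0, with treatment renewed at each feed.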

Assay [11] can be described thus: CCTE_Shafer_MEA_dev_per_network_spike_spike_number_mean: CCTE's Neural Network Formation Assay for Mean Number of Spikes in a Network Spike, Shafer Lab (AID 2284053).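 For AC50: fitted as decrease in spikes per network spike relative to DMSO.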 In outline: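 Continuous twelve-day exposure of developing rat cortical networks grown over 16 microelectrodes per well; spontaneous firing is captured at four time points, and the per-network-spike spike number is integrated over development by trapezoidal AUC.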

Assay [12] is described as follows: CCTE_Shafer_MEA_dev_per_network_spike_spike_percent: CCTE's Neural Network Formation Assay for Percent of Spikes in a Network Spike, Shafer Lab (AID 2284054). The method, boiled down:
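Rat primary cortical neurons were grown on 48-well MEA plates (16 electrodes/well), exposed from plating day 0 through day 12, with treatment renewed on DIV 5 and 9. Percent of spikes within 0.05 s network-spike peaks was measured, summarised as AUC across days 5, 7, 9, 12.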

A short description of assay [13]: CCTE_Shafer_MEA_dev_LDH: CCTE's Lactate Dehydrogenase Assay for Cytotoxicity in the Neural Network Formation Assay, Shafer Lab (AID 2284068; active = hit-call score of the fitted dose curve at least 0.9, where 1 is the maximum;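 note: exposure for twelve days from plating with re-dosing on DIV 5 and 9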). In outline: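 Cytotoxicity companion to network-formation recordings: rat cortical neurons received compound over 12 days of development, re-dosed at DIV 5 and 9 feeds. Viability was inferred from LDH enzyme activity relative to DMSO.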

The test system of the next assay is DIO2 (gene 1734). In words: CCTE_GLTED_hDIO2: CCTE's human Deiodinase 2 (DIO2) Inhibition Assay, Great Lakes Toxicology and Ecology Division (GLTED) Lab (AID 2284050; active = hit-call score of the fitted dose curve at least 0.9, where 1 is the maximum). In outline: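 In this cell-free test, chemicals are exposed to human deiodinase type 2 for 3 hours. Released iodide is determined spectrophotometrically via the Sandell-Kolthoff method, and signal loss relative to DMSO is fitted.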

The next assay relates to DIO3 (gene 1735). Description: CCTE_GLTED_hDIO3: CCTE's human Deiodinase 3 (DIO3) Inhibition Assay, Great Lakes Toxicology and Ecology Division (GLTED) Lab (AID 2284055; active = hit-call score of the fitted dose curve at least 0.9, where 1 is the maximum;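 for AC50: potency is for inhibition seen as loss of released iodide signal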). The method, boiled down:
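Enzyme activity is tracked as iodide release from substrate by recombinant human DIO3 over 3 h with chemical present. A second Sandell-Kolthoff step converts iodide to an absorbance signal, fitted relative to DMSO.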

The nature of assay [14]: CCTE_Shafer_MEA_acute_AB: CCTE's Alamar Blue Assay for Cytotoxicity in the Neural Acute Assay, Shafer Lab (AID 2284069; active = hit-call score of the fitted dose curve at least 0.9, where 1 is the maximum;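 note: active compounds lower the viability signal compared with DMSO wells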). The method, boiled down: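 Metabolic activity in chemically exposed rat cortical neurons (MEA cultures, day 13/15 post-plating) measured via CellTiter Blue resazurin reduction, 544/590 nm fluorescence; fitted relative to DMSO, with signal loss indicating reduced viability.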

Turning to `c1ccc(OP(Oc2ccccc2)Oc2ccccc2)cc1`, the call in assay [1], in assay [2], in [3], in assay [4], in assay [5] and in [6] was inactive. In addition, the call in assay [7], in assay [8], in assay [9], in [10], in [11] and in [12] was inactive. The outcome in assay [13] was inactive.

Consider `CCCCC(CC)COP(=O)(Oc1ccccc1)Oc1ccccc1` (configuration not stated), for which the call in [1], in assay [2], in assay [3], in assay [4], in assay [5] and in assay [6] was inactive. Moreover, the molecule was classed as inactive in assay [7], in assay [9], in assay [10], in [11] and in assay [12]. The AC50 in assay [8] was 1.67 µM (active); in assay [13] it was 6.12 µM (active).

Take `O=c1ssc(Cl)c1Cl`: the AC50 in the assay with DIO2 (gene 1734) was 13.8 µM (active); in the assay on DIO3 (gene 1735), 3.57 µM (active).

Consider `CC(O)C(F)(F)C(F)(F)F` (configuration not stated), for which the molecule was called inactive in [1], in assay [2], in [3], in assay [4], in assay [5] and in [6]. In addition, the result in [7], in assay [8], in assay [9], in assay [10], in [11] and in [12] was inactive.

Consider `O=P(Oc1ccccc1)(Oc1ccccc1)Oc1ccccc1`, for which the call in [1], in [2], in assay [3], in assay [4], in [5] and in assay [6] was inactive. Moreover, the outcome in assay [7], in assay [9], in assay [10], in [11], in assay [12] and in assay [13] was inactive. The AC50 in assay [8] was 2.97 µM (active).

Take `CO/N=C(/C(=O)OC)c1ccccc1COc1ccccc1C`: the half-maximal activity concentration (AC50) is 857 nM (active) in assay [1]; 857 nM (active) in [2]; 2.25 µM (active) in assay [3]; 0.863 µM (active) in [4]; 0.939 µM (active) in [5]; 0.712 µM (active) in assay [6]. The AC50 is 0.474 µM (active) in assay [7]; 0.567 µM (active) in [8]; 0.688 µM (active) in assay [9]; 0.312 µM (active) in assay [10]; 518 nM (active) in assay [11]; 0.902 µM (active) in [12]. In [13], the AC50 is 0.811 µM (active).

As to `CCNc1nc(Cl)nc(NC(C)(C)C)n1`, in the assay with DIO2 (gene 1734), the call was inactive. The AC50 with DIO3 (gene 1735) was 11.4 µM (active).

For `O=C(O)C=CC(F)(C(F)(F)F)C(F)(F)F`, the outcome in assay [3], in [4], in assay [5], in [6], in [7] and in assay [8] was inactive. Also, the outcome in assay [9], in assay [10], in assay [11] and in assay [12] was inactive.

As for `CCOP(=S)(OCC)SCSCC`, the AC50 in assay [1] is 81.3 µM (active) and 23.2 µM (active); in assay [2], 76.1 µM (active) and 23.1 µM (active); in assay [5] it was 50 µM (active); in assay [8], 74.9 µM (active) and 26.4 µM (active); in assay [9], 72.3 µM (active); in [11], 50 µM (active) and 12.1 µM (active). Also, the AC50 in assay [12] is 92 µM (active); in assay [13] it was 33.7 µM (active). Besides, the molecule was called inactive in assay [3], in assay [4], in [5], in assay [6], in assay [7] and in assay [9]. Moreover, the molecule was classed as inactive in assay [10], in [12] and in assay [13].

In the case of `OCC(F)(F)OC(F)(F)C(F)(F)OC(F)(F)CO`, the molecule was called inactive in [1], in [2], in assay [3], in assay [4], in [5] and in assay [6]. Further, the molecule was called inactive in assay [7], in [8], in [9], in [10], in [11] and in assay [12]. Moreover, in [13], the result was inactive.

In the case of `COC(=O)C(F)(F)C(F)(F)OC(F)(C(F)(F)F)C(F)(F)OC(F)=C(F)F` (configuration not stated), the results for the AC50 with DIO2 (gene 1734) and in the assay on DIO3 (gene 1735) were 18.2 µM (active) and 3.1 µM (active), respectively.

On to `c1cc2c3c(cccc3c1)CC2`, for which the molecule was classed as inactive in assay [1], in assay [2], in assay [3], in [4], in [5] and in assay [6]. In addition, the call in assay [7], in [8], in assay [9], in assay [10], in [11] and in assay [12] was inactive.

Consider `OCC(F)(F)OC(F)(F)C(F)(F)OC(F)(F)C(F)(F)OC(F)(F)CO`, for which the outcome in assay [1], in [2], in assay [3], in assay [4], in assay [5] and in assay [6] was inactive. In addition, the molecule was called inactive in assay [7], in [8], in [9], in assay [10], in assay [11] and in [12].

As for `O=P1(N(CCCl)CCCl)NCCCO1` (configuration not stated), the molecule was classed as inactive in assay [1], in [2], in [3], in [4], in assay [5] and in [6]. Also, the result in assay [7], in assay [8], in assay [9], in assay [10], in assay [11] and in assay [12] was inactive. Further, the AC50 in assay [13] is 11.6 µM (active).

`CC1(C)CN=C(NN=C(/C=C/c2ccc(C(F)(F)F)cc2)/C=C/c2ccc(C(F)(F)F)cc2)NC1`: the AC50 in the assay on DIO2 (gene 1734) was 18.8 µM (active). Besides, the call with DIO3 (gene 1735) was inactive.

For `CCC1(c2ccccc2)C(=O)N=C(O)NC1=O` (configuration not stated), the outcome in [1], in assay [3], in [4], in [5], in [6] and in assay [7] was inactive. The result in assay [8], in assay [9], in assay [10], in [11], in assay [12] and in assay [13] was inactive. Further, the call in [14] was inactive.
